Our source for the binding signal values is paper PMC7862700, “An all-to-all approach to the identification of sequence-specific readers for epigenetic DNA modifications on cytosine”.

What all share (assay): DAPPL (digital affinity profiling via proximity ligation, sequencing); 10 mM Tris-HCl pH 7.5, 50 mM NaCl, 1 mM DTT, 4% glycerol, room temperature, 30 min; GST-TFs on glutathione beads, 16-mer random dsDNA library, 0.1% formaldehyde crosslink after washing; high values mean tight binding
Common to all, as to conditions: protein: recombinant; tags: N-terminal GST; dsDNA, one strand shown

Experiment [1] concerns the target T1, FLI1 (Homo sapiens, UniProt Q01543 1-452).
T1 sequence: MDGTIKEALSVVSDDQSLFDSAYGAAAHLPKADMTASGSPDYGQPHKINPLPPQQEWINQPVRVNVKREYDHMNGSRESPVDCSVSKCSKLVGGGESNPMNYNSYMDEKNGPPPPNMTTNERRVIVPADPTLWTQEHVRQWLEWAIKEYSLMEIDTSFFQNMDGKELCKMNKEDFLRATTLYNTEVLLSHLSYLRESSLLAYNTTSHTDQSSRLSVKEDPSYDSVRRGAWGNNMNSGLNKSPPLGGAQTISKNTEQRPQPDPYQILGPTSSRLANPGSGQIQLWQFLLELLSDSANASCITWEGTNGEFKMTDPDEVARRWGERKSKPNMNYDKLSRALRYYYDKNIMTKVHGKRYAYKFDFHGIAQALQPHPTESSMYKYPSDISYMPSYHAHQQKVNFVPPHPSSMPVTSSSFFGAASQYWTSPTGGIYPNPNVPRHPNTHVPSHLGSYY
The essentials:
(§1)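 Each value of binding signal is a hexamer's read frequency for a factor divided by the same hexamer's frequency in the tag-only sample. Barcoded, bead-captured GST fusions of human transcription factors made in yeast were pooled with that sample and incubated with 200 nmole of a random double-stranded 16-mer DNA library in Tris/NaCl/DTT/glycerol buffer at room temperature for 30 min. Washing, 0.1% formaldehyde crosslinking, proximity ligation, PCR and Illumina NextSeq500 sequencing followed.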

In experiment [2] the target is T2, ELK1 (Homo sapiens, UniProt P19419 1-428).
T2 sequence: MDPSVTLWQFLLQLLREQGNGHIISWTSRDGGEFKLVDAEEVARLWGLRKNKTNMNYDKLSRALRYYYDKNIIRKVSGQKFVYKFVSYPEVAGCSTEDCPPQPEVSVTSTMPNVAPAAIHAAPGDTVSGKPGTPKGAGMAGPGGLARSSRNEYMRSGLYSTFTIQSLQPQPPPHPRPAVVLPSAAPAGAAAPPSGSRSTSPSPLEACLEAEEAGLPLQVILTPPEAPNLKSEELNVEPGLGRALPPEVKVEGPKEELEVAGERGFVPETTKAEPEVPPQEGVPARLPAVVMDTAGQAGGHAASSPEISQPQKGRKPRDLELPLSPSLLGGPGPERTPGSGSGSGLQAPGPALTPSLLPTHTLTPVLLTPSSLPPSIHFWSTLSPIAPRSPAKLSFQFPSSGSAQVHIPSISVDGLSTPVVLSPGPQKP
In short, it runs like this: as §1

Experiment [3] deals with T3, GABPA (Homo sapiens, UniProt Q06546 1-454).
T3 sequence: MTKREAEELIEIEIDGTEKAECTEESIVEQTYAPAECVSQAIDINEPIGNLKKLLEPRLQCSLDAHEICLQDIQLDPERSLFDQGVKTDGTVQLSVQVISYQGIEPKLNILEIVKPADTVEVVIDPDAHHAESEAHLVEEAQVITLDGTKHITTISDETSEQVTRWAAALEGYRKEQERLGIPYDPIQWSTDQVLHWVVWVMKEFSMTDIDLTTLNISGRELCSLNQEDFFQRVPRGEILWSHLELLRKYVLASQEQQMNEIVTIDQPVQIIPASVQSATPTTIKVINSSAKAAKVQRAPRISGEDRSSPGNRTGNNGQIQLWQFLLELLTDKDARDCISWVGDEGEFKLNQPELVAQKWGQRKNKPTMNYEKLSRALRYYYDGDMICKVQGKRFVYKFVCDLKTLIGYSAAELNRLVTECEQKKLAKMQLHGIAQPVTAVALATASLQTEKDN
The essentials:
as §1

For experiment [4], the target named is T4, ERG (Homo sapiens, UniProt P11308 1-479).
T4 sequence: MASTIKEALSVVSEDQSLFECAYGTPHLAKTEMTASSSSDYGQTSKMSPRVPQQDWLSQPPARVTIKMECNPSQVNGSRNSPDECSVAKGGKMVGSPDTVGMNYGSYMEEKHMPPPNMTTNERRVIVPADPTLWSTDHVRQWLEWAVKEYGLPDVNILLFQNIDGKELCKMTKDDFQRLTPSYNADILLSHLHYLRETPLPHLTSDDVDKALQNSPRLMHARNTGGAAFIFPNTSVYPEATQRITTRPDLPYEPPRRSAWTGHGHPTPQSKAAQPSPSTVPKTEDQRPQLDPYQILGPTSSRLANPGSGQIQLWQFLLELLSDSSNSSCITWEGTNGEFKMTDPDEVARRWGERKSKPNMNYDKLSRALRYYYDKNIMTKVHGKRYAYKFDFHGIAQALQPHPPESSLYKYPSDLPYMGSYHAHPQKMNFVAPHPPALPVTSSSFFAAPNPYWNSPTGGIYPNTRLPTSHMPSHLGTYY
The essentials:
as §1

In experiment [5] the target is ELF1 (Homo sapiens, UniProt P32519 1-619). The essentials: as §1
Sequence of ELF1 (P32519 whole entry): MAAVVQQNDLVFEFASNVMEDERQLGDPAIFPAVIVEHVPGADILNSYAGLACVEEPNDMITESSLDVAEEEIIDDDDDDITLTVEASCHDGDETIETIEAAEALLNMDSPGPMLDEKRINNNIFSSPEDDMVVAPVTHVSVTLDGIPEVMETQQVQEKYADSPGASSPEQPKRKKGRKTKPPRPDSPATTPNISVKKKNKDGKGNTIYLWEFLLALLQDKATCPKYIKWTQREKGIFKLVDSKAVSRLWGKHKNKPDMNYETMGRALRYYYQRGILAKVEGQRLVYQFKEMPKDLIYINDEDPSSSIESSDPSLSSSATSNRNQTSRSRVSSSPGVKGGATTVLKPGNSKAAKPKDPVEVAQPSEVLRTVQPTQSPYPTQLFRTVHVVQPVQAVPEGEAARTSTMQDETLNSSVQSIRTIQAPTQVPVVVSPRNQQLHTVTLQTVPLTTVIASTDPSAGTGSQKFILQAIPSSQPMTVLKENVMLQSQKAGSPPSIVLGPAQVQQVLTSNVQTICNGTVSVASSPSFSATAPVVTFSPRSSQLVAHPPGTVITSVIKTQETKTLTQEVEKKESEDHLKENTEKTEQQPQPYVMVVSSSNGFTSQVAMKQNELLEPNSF
Experiment [6] deals with T5, EHF (Homo sapiens, UniProt Q9NZC4 1-300).
T5 sequence: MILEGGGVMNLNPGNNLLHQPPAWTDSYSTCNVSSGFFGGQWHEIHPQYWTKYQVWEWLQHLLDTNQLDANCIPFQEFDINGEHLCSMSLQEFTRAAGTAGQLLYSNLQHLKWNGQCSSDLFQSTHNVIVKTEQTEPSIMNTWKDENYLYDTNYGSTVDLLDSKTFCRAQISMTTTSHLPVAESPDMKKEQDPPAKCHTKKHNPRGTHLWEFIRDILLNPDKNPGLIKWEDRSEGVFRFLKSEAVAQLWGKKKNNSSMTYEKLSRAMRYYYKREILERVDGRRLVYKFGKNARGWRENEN
In short, it runs like this: as §1

In experiment [7] the target is SPI1 (Homo sapiens, UniProt P17947 1-270). The essentials:
as §1

The target of experiment [8] is SPIB (Homo sapiens, UniProt Q01892 1-262). In short, it runs like this:
as §1

The target of experiment [9] is T6, ELK3 (Homo sapiens, UniProt P41970 1-407).
T6 sequence: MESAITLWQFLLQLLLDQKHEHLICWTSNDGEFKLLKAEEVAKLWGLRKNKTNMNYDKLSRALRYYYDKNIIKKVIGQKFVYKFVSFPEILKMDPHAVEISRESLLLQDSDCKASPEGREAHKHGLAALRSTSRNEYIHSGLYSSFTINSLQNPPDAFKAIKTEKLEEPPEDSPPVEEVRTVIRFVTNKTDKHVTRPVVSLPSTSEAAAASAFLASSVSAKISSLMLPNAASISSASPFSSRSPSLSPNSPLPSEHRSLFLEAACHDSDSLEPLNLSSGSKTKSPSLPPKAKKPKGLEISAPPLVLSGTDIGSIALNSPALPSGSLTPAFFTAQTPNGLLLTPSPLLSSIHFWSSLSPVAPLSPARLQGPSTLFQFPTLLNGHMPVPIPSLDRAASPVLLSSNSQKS
The essentials:
as §1

In experiment [10] the target is T7, FEV (Homo sapiens, UniProt Q99581 1-238).
T7 sequence: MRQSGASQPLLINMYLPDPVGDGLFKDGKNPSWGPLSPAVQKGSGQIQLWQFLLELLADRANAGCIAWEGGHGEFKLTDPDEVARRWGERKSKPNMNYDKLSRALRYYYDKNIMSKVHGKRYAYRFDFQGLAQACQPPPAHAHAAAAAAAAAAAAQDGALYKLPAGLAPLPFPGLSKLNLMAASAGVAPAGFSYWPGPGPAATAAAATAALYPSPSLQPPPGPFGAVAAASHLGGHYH
In short, it runs like this: as §1

Experiment [11] concerns the target ETV5 (Homo sapiens, UniProt P41161 1-510). In short, it runs like this:
as §1

For experiment [12], the target named is T8, SPIC (Homo sapiens, UniProt Q8N5J4 1-248).
T8 sequence: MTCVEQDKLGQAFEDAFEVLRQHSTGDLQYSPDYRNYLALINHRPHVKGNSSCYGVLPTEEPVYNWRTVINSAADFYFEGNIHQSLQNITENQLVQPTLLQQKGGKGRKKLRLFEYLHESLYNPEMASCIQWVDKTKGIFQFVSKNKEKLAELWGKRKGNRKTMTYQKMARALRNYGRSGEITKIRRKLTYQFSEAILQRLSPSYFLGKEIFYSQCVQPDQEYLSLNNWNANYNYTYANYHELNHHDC
The essentials:
as §1

The target of experiment [13] is ELF4 (Homo sapiens, UniProt Q99607 1-663). In short, it runs like this:
as §1

The target in experiment [14] is T9, ELK4 (Homo sapiens, UniProt P28324-2 1-405).
T9 sequence: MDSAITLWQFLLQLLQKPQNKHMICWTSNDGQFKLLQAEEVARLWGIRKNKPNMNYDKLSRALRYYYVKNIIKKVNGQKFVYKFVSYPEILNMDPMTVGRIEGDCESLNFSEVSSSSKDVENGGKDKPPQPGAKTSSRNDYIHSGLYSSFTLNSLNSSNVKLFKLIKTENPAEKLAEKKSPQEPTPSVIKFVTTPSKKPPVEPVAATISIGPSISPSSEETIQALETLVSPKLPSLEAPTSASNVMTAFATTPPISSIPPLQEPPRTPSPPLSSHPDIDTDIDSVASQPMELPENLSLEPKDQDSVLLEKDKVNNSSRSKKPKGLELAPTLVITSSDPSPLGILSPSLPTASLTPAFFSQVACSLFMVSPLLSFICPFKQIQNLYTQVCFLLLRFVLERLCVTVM
The essentials:
as §1

For experiment [15], the target named is T10, ETV2 (Homo sapiens, UniProt O00321 1-342).
T10 sequence: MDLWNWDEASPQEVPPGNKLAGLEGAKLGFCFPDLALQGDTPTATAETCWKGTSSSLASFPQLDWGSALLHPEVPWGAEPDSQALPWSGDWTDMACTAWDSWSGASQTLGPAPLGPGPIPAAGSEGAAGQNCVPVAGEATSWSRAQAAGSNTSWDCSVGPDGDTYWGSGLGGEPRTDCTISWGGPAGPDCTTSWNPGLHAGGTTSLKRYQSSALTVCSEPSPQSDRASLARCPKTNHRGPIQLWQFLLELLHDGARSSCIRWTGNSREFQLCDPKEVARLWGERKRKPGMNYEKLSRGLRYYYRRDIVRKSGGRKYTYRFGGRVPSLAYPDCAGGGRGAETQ
The essentials:
as §1

The target in experiment [16] is T11, ELF3 (Homo sapiens, UniProt P78545 1-371).
T11 sequence: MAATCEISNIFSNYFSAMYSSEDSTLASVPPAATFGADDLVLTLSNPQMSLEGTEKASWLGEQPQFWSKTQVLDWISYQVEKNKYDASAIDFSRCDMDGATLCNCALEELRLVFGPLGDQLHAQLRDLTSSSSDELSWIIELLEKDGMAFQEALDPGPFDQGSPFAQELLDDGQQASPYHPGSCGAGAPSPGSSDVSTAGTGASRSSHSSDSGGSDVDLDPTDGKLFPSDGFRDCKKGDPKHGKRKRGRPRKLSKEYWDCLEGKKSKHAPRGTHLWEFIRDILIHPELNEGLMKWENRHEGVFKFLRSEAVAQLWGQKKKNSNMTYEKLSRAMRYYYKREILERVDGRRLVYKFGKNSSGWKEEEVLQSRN
The essentials: as §1

The target in experiment [17] is ETV1 (Homo sapiens, UniProt P50549 1-477). The essentials:
as §1

Sequence of ELF4 (Q99607 whole entry): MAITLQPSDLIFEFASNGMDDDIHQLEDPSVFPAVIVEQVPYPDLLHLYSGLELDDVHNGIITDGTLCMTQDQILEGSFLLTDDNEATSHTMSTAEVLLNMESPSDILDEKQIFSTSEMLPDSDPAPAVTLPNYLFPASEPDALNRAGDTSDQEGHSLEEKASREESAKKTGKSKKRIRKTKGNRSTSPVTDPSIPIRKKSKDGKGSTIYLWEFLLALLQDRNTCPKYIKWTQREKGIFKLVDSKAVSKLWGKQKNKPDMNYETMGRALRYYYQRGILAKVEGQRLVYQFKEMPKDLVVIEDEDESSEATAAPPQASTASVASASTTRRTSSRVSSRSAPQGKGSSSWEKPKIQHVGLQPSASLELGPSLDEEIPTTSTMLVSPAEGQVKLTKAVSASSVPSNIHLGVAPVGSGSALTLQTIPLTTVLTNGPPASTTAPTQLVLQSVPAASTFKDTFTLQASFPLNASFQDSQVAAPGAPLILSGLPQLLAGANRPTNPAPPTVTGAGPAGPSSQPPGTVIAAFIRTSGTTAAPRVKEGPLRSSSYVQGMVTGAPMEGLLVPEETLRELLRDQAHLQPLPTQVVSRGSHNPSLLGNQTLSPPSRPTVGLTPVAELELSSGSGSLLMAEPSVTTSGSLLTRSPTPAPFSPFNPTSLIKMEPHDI
Sequence of ETV5 (P41161 whole entry): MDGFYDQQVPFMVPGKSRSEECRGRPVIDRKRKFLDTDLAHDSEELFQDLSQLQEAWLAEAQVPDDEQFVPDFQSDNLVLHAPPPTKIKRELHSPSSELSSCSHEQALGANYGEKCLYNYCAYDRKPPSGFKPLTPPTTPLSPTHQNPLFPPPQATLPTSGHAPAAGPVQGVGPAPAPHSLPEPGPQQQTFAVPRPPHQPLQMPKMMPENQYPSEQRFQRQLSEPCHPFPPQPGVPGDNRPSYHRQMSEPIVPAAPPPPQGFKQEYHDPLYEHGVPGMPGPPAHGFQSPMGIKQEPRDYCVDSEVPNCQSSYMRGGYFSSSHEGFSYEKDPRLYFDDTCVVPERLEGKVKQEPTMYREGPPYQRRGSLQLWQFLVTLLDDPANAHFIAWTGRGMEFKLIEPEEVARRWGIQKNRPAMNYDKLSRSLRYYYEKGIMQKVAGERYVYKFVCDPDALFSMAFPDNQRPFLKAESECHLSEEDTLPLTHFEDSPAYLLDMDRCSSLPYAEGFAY
Sequence of SPIB (Q01892 whole entry): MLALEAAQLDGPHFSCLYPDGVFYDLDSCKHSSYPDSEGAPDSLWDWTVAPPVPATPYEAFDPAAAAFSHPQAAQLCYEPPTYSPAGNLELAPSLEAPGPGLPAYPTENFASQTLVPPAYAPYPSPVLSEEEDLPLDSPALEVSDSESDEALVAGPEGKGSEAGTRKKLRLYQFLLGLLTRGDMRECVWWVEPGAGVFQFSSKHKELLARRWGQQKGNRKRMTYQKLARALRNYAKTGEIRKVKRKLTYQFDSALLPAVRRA
Sequence of ETV1 (P50549 whole entry): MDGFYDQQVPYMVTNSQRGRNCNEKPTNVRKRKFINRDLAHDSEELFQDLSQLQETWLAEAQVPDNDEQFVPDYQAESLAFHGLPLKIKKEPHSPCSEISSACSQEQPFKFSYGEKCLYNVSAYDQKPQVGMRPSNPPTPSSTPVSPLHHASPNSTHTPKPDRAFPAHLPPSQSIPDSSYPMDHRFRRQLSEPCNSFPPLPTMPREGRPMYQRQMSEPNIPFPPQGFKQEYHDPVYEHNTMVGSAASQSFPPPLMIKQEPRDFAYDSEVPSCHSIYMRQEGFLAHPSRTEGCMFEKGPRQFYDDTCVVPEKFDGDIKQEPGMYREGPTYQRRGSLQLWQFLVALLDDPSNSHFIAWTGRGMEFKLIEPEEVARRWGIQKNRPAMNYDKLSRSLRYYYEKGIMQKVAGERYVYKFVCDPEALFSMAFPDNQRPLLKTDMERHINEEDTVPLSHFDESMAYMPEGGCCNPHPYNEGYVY

For the sequence CCTCAC, the binding signal was 1.29 fold enrichment (6-mer frequency, TF over GST control) in experiment [1]; 1.3 fold enrichment (6-mer frequency, TF over GST control) in [2]; 1.26 fold enrichment (6-mer frequency, TF over GST control) in [3]; 1.22 fold enrichment (6-mer frequency, TF over GST control) in experiment [4]; 1.22 fold enrichment (6-mer frequency, TF over GST control) in experiment [5]; 1.28 fold enrichment (6-mer frequency, TF over GST control) in [6]. Also, the binding signal was 1.28 fold enrichment (6-mer frequency, TF over GST control) in experiment [7]; 1.21 fold enrichment (6-mer frequency, TF over GST control) in experiment [8]; 1.33 fold enrichment (6-mer frequency, TF over GST control) in experiment [9]; 1.27 fold enrichment (6-mer frequency, TF over GST control) in [10]; 1.25 fold enrichment (6-mer frequency, TF over GST control) in [11]; 1.11 fold enrichment (6-mer frequency, TF over GST control) in experiment [12]. For the same sequence, the binding signal was 1.31 fold enrichment (6-mer frequency, TF over GST control) in experiment [13]; 1.16 fold enrichment (6-mer frequency, TF over GST control) in [14]; 1.24 fold enrichment (6-mer frequency, TF over GST control) in experiment [15]; 1.2 fold enrichment (6-mer frequency, TF over GST control) in [16]; 1.27 fold enrichment (6-mer frequency, TF over GST control) in experiment [17].

For the sequence CACACA, the binding signal is 1.17 fold enrichment (6-mer frequency, TF over GST control) in [1]; 1.08 fold enrichment (6-mer frequency, TF over GST control) in [2]; 1.14 fold enrichment (6-mer frequency, TF over GST control) in [3]; 1.15 fold enrichment (6-mer frequency, TF over GST control) in experiment [4]; 1.16 fold enrichment (6-mer frequency, TF over GST control) in experiment [5]; 1.19 fold enrichment (6-mer frequency, TF over GST control) in experiment [6]. In addition, the binding signal is 1.07 fold enrichment (6-mer frequency, TF over GST control) in experiment [7]; 1.17 fold enrichment (6-mer frequency, TF over GST control) in experiment [8]; 1.2 fold enrichment (6-mer frequency, TF over GST control) in [9]; 1.18 fold enrichment (6-mer frequency, TF over GST control) in experiment [10]; 1.16 fold enrichment (6-mer frequency, TF over GST control) in experiment [11]; 1.07 fold enrichment (6-mer frequency, TF over GST control) in experiment [12]. The binding signal was 1.16 fold enrichment (6-mer frequency, TF over GST control) in experiment [13]; 1.1 fold enrichment (6-mer frequency, TF over GST control) in experiment [14]; 1.23 fold enrichment (6-mer frequency, TF over GST control) in experiment [15]; 1.09 fold enrichment (6-mer frequency, TF over GST control) in experiment [16]; 1.06 fold enrichment (6-mer frequency, TF over GST control) in [17].
